Assay results reported in PubChem BioAssay AID1159606 (Sanford-Burnham Center for Chemical Genomics, 2016).
Hit rate of the full screen: of about 360,000 compounds, about 7,300 (2%) were called active. No stated cut-off is given here; in the data, active means inhibition above about 50%; inactive means the rest. Many of the other results were omitted from the sample, so actives are more common in it than they were.

assay: blockers of TWEAK-induced Fn14 reporter activity – luciferase reporter cells, uHTS, primary screen (AID 1159606); conditions: TWEAK-stimulated Fn14 reporter cells, luciferase luminescence, 8 h; at 10 µM; stronger effect = higher value

| Compound | inhibition |
| --- | --- |
| FC(F)(F)Oc1ccccc1C(c1nnnn1C1CCCCC1)N1CCN(C/C=C/c2ccccc2)CC1 (configuration not stated) | 24.4% (inactive) |
| CCCCN(C(C)=O)c1ccc2c(c1)C1CC2CCN1Cc1ccccc1 (configuration not stated) | -18% (inactive) |
| CC(=O)Nc1ccc(C=CC(=O)c2ccc([N+](=O)[O-])cc2)cc1 | 5.86% (inactive) |
| COc1ccc(NC(=O)C2Cc3c(-c4ccc5c(c4)OCO5)ccnc3O2)cn1 (configuration not stated) | 14.2% (inactive) |
| COc1ccc(C(=O)Nc2nc(-c3ccc(S(=O)(=O)N4CCOCC4)cc3)cs2)cc1 | 93.7% (active) |
| COc1ccccc1CNC(=O)C1CCN(S(=O)(=O)c2ccc3c(c2)OCCO3)CC1 | 10.5% (inactive) |
| CC1CCN(C(=O)c2cccc(S(=O)(=O)N3CCCc4ccccc43)c2)CC1 | -0.65% (inactive) |
| CC(C)(C)C(=O)c1c(N)[nH]c(C(=O)c2ccccc2)c1-c1ccc(F)cc1 | -3.63% (inactive) |
| COc1ccc(NC(=O)CC2C(=O)NC3CCCCC3N2C(=O)c2ccc(F)cc2)cc1 (configuration not stated) | 3.34% (inactive) |
| COc1ccc(N(C(=O)c2snc(C(N)=O)c2N)C(C(=O)NC2CCCC2)c2ccc(C)o2)c(OC)c1 (configuration not stated) | 22.4% (inactive) |
| COCCOC(=O)c1c(C)oc2cc(Br)c(OCC(N)=O)cc12 | -6.98% (inactive) |
| CCCCCn1nnnc1C1c2ccccc2C(=O)N1Cc1ccco1 (configuration not stated) | 16.5% (inactive) |
| Cc1ccc(-c2nnn(CC(=O)N(Cc3ccco3)C(C(=O)NC(C)(C)C)c3ccncc3)n2)o1 (configuration not stated) | -9.3% (inactive) |
| Cc1nc2ccccc2c(=O)n1NC(=O)c1ccc(Cl)c([N+](=O)[O-])c1 | 32.6% (inactive) |
| CCCCC(CC)C(=O)Nc1ccc(Cl)cn1 (configuration not stated) | -8.67% (inactive) |
| CCCCNc1c(-c2ccc(OC)c(Sc3ccc(OC)cc3)c2)nc2ccc(Cl)cn12 | 5.14% (inactive) |
| Cc1cc(C)cc(C(=O)OCC(=O)NCCNC(=O)COC(=O)c2cc(C)cc(C)c2)c1 | -2.52% (inactive) |
| O=S(=O)(NCC1CCCO1)c1ccc2ccccc2c1 (configuration not stated) | -2.08% (inactive) |
| O=C1CCC(=O)N(O)CCCCCNC(=O)CCC(=O)N(O)CCCCCNC(=O)CCC(=O)N(O)CCCCCN1 | -10.8% (inactive) |
| CC1CN(S(=O)(=O)c2ccc(C(=O)Nc3sccc3C(N)=O)cc2)CC(C)O1 (configuration not stated) | -0.86% (inactive) |
| COc1ccc(CCc2nc(-c3cccs3)no2)cc1 | -31.5% (inactive) |
| Cc1cc(Cl)c2oc(C(=O)NC(C)c3ccncn3)c(C)c2c1 (configuration not stated) | -26.6% (inactive) |
| COc1ccc(N(CC(=O)Nc2ccc(C)cc2C)S(=O)(=O)c2ccccc2[N+](=O)[O-])c(OC)c1 | 0.97% (inactive) |
| COc1cccc(NC(=O)c2ccc3c(SCC(=O)O)c4c(nc3c2)CCCC4)c1 | -6.4% (inactive) |
| Cc1cccc(CN2CCN(C3CN(Cc4cn(Cc5cc(C)cc(C)c5)nn4)S(=O)(=O)C3)CC2)c1 (configuration not stated) | 12.5% (inactive) |
| COc1cc(C(=O)OCC(=O)N(CC(C)C)C2CCS(=O)(=O)C2)ccc1OCC(C)C (configuration not stated) | -5.97% (inactive) |

| Compound | inhibition |
| --- | --- |
| Cc1ccccc1NC(=S)NC(=O)Cc1ccc(Cl)cc1 | 9.93% (inactive) |
| O=c1c2ccccc2c(-c2ccc(F)cc2)nn1-c1ccc(C(F)(F)F)cc1 | -4.84% (inactive) |
| C/C(=C\c1ccccc1)C1NC(=O)c2c(sc3c2CCCC3)N1 (configuration not stated) | 77% (active) |
| Cc1cc(Cl)ccc1NNC(=O)c1snnc1C | 78.6% (active) |
| Cc1ccc(OCC(=O)Nc2ccccc2Sc2ccc(Cl)cc2)c([N+](=O)[O-])n1 | 13.7% (inactive) |
| CCC1CCc2c(sc(NC(C)=O)c2C#N)C1 (configuration not stated) | -8.64% (inactive) |
| Cc1nc(N2CCN(c3ccccn3)CC2)c2c(C)c(C(=O)Nc3ccc(F)c(Cl)c3)sc2n1 | 66.9% (active) |
| CN(C)c1nc(=Nc2cccc(Cl)c2)ss1 | 5.73% (inactive) |
| O=C(O)CCn1c(O)c(C=C2N=c3ccccc3=N2)sc1=S | 90.8% (active) |
| Cc1cc(SCC(=O)c2ccccc2)nc(SCC(=O)c2ccccc2)n1 | 53.9% (active) |
| O=C(CN1CCN(S(=O)(=O)c2ccc(Br)cc2)CC1)Nc1ccccc1C(=O)c1ccccc1 | -6.36% (inactive) |
| CCCOc1ccccc1-c1nc(SCCC(=O)O)n[nH]1 | -9.1% (inactive) |
| CCCCOCCCNC(=O)C[C@@H]1C[C@@]2(C(=O)OC)CCCCC=C2N(CCC2=CCCCC2)C1=O | 11% (inactive) |
| Brc1ccc(-c2noc(-c3ccccc3)n2)o1 | -28% (inactive) |
| COc1ccc(-n2nnnc2-c2nc3ccccc3s2)cc1 | 74% (active) |
| O=C(O)c1ccc2c(c1)C(=O)N(c1ccc(/C=C/C(=O)c3ccccc3)cc1)C2=O | 75.5% (active) |
| CCOC(=O)CSc1nnc(NC(=O)c2cccc(S(=O)(=O)N3CCCCC3)c2)s1 | 41.9% (inactive) |
| O=C(CSc1nc2ccccc2c(=O)n1-c1ccccc1F)N1CCOCC1 | 0.72% (inactive) |
| COC(=O)[C@]12CCCCC=C1N(Cc1ccc(Cl)cc1Cl)C(=O)[C@H](CC(=O)NCc1cccc3ccccc13)C2 | 5.94% (inactive) |
| c1ccc(CN2CCC(N=C3NN=C(c4ccc5c(c4)OCCO5)CS3)CC2)cc1 | 57.6% (active) |
| COc1cccc(CC2(CO)CCCN(CC3=Cc4cc(OC)ccc4OC3)C2)c1 (configuration not stated) | 37.8% (inactive) |
| CC1(C)O[C@@H]2CC3C4C[C@H](F)C5=CC(=O)C=CC5(C)C4C(O)CC3(C)[C@]2(C(=O)CO)O1 (some centres not stated) | -4.61% (inactive) |
| Cc1cccc(C(=O)Nc2nnc(S(=O)(=O)N3CCCCCC3)s2)c1 | -46.1% (inactive) |
| COC(=O)C1(C(=O)OC)C/C=C\CN(S(=O)(=O)c2ccccc2[N+](=O)[O-])CCC1 | -4.25% (inactive) |
| O=C(N/N=C/c1cc([N+](=O)[O-])ccc1O)/C(=C\c1cccs1)NC(=O)c1ccccc1 | 5.24% (inactive) |
| O=C(Nc1ccccc1C(=O)N1CCOCC1)c1ccc(CSc2ccccc2)cc1 | -16.9% (inactive) |

| Compound | inhibition |
| --- | --- |
| COc1ccc(-c2nc3ccc(Br)cn3c2Cc2ccc(C)cc2)cc1OC | -20.3% (inactive) |
| Cc1nc2cc(NC(=O)Nc3cccc(F)c3)ccc2n1C | 81.1% (active) |
| CC1(C)OC(=O)C2=C(C[C@@H](C3CC3)O[C@H]2CCc2cccc(Cl)c2)O1 | -0.44% (inactive) |
| Cc1ccc(-c2csc(NC(=O)C3=COCCO3)n2)cc1C | 1.4% (inactive) |
| Cc1cc(OCCOc2cccc3cccnc23)c(C)cc1Cl | -15.2% (inactive) |
| OC(CN=c1sc2ccccc2n1CC(O)COc1ccccc1)COc1ccccc1 (configuration not stated) | 70.7% (active) |
| CCOC(=O)N1CCN(C(=O)C[C@@H]2C[C@@]3(C(=O)OC)CCCCC=C3N(CCC3=CCCCC3)C2=O)CC1 | -5.06% (inactive) |
| CCN(CC)c1ccc(NC(=O)c2ccc(=O)[nH]c2)cc1S(=O)(=O)Nc1ccc(OC)cc1 | 9.69% (inactive) |
| CCCCCc1c(Cc2ccccc2)ncn1CCc1ccccc1OC | 24.1% (inactive) |
| Cc1ccc(CNC(=O)CCCNC(=O)c2ccc(Cl)cc2)n1C | -27.7% (inactive) |
| O=C(NCCc1ccc(F)cc1)c1n[nH]c2ccccc12 | -18.2% (inactive) |
| N#Cc1c(-c2cccs2)nc(SCC(=O)c2ccc(Br)cc2)[nH]c1=O | -12.4% (inactive) |
| O=C(COC(=O)c1ccccc1)c1ccc2c(c1)OCCO2 | 77.6% (active) |
| Cc1sc(NC(=S)NC(=O)c2cccs2)nc1-c1ccc(CC(C)C)cc1 | -5.35% (inactive) |
| CCCCCc1ccc(-c2ccc(C(=O)O)cc2)nc1 | 87.5% (active) |
| Cc1oc2cc(Br)c(O)c(Br)c2c1C(=O)c1ccccc1 | -24.8% (inactive) |
| CC(C)CCNC(=O)c1ccc2c(Cl)c3c(nc2c1)CCC3 | 58.4% (active) |
| FC(F)(F)c1ccc2nnc(-c3c(Cl)cccc3Cl)n2c1 | 0.93% (inactive) |
| COC(=O)c1cccc(C(=O)N2CCCC(Nc3ccc4c(c3)OCCO4)C2)c1 (configuration not stated) | 13.2% (inactive) |
| CCOc1ccccc1Oc1cn[nH]c1-c1ccc(OC)cc1O | 33.5% (inactive) |
| Cc1ccc2c(c1)NC(=O)[C@@]1(C)[C@@H](c3ccccc3)[C@H]3COc4ccc(Cl)cc4[C@@H]3N1C2=O | 15.4% (inactive) |
| Cc1ccc(C(=O)NCC(=O)OCc2nnc(-c3ccccc3)o2)cc1 | 9.26% (inactive) |
| COC(=O)c1ccc(OC(=O)c2nn(C)cc2Cl)c(OC)c1 | -9.75% (inactive) |
| Cc1ccc(N2C(=O)CC(Nc3cccc4ccccc34)C2=O)cc1 (configuration not stated) | 51.9% (active) |
| Cn1cc(C2OC(=O)c3ccccc32)c2ccccc21 (configuration not stated) | 38.7% (inactive) |
